Source: the supplement of paper PMC10338343
± gives the standard deviation.

test system: MILI (PIWIL2) piRISC loaded with L1MC piRNA (26 nt); assay: pre-steady-state target cleavage rate (min^-1); guide: L1MC piRNA 5'p-UAACUAAAUACUAUGCAAGCUGUAGG; MIWI and MILI are mouse PIWI proteins and EfPiwi is from a freshwater sponge; tags in brackets are library labels; higher = faster piRNA-guided slicing of the target; conditions: auxiliary factor: 500 nM mouse GTSF1
Procedure, shortened: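 Active affinity-purified piRISC carrying one synthetic guide (1 nM) was mixed with a transcribed, DNA-blocked target RNA library […] in HEPES–potassium acetate buffer at 33 °C for 0–8 or 0–960 min, with or without 500 nM GTSF1 partner protein. Uncleaved targets were then sequenced and normalised to depth and to weakly complementary targets. Three trials were pooled, and k3 was capped at 0.0001 min^-1. A burst-and-steady-state fit was applied to obtain the pre-steady-state cleavage rate.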
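Also: 1 nM active piRISC with 0.1 nM target library at 33 °C single turnover.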

UCCUGGUACAGCUUGCAUAGUAUAAAGAAA and UCCUGGAUGUCGAAGCAUAGUAUAUUGUUA are within error of each other in “pre-steady-state target cleavage rate” value: 0.0207 ± 0.0082 for the first, 0.00971 ± 0.0047 for the second.

UCCUGGAACAGGUUGCAUAGUAUUUUCAAA and UCCUGGUACACGUUGCAUAGUAUUUAGAAA are within error of each other in “pre-steady-state target cleavage rate” value: 0.0435 ± 0.012 for the first, 0.0229 ± 0.011 for the second.

UCCUGGAUGUCCUUGCAUACUAUUUUGUUA and UCCUGGAUGUCGUUGUCAUAGUAUUUAGUUA are within error of each other in “pre-steady-state target cleavage rate” value: 0.00525 ± 0.0044 for the first, 0.00743 ± 0.0049 for the second.

Going from UCCUGGAUGUCGAUGCAUAGUAUAAAGUUA to UCCUGCUUGUGCUUGCAUAGUAUUUUCAAA, the “pre-steady-state target cleavage rate” value falls from 0.0643 ± 0.016 to 0.00521 ± 0.0042.

Going from UCCUGGAUCUGCUUGCAUAGUAUUUAGAAA to UCCUGGAUGUGCUUGCAUAGUAUUUACUUA, the “pre-steady-state target cleavage rate” value falls from 0.0794 ± 0.019 to 0.0325 ± 0.0094.

Going from UCCUGCUACAGCUUGCAUACUAUUUUCAAA to UCCUGGAACAGCUUGCAUAGAUAUUAGUAA, the “pre-steady-state target cleavage rate” value falls from 0.0295 ± 0.01 to 0.0101 ± 0.0057.

First: UCCUGGAUGUCGUUGCAUAGUAAUAAGUUA
Second: UCCUCGAUCAGCUUGCAUAGUAUUUUCAAA
The “pre-steady-state target cleavage rate” value of the first is lower: 0.0113 ± 0.004 for the first, 0.0652 ± 0.014 for the second.

Compared with UCCUGGAUGAGCUUGCAUAGUAAAAAGUUA, UCCUGCUACACGUUGCAUAGUAUUUACAAA is lower in “pre-steady-state target cleavage rate” value: 0.0673 ± 0.016 for the first, 0.0287 ± 0.01 for the second.

UCCUGGAUGUCGAACCAUAGUAUUUAGUUA and UCCUGGUACAGCUUGCAUAGUUUUUACUUA are within error of each other in “pre-steady-state target cleavage rate” value: 0.00718 ± 0.0019 for the first, 0.0154 ± 0.008 for the second.

First: UCCUGGAUGUCGAUGCAUAGCAUUUAGUUA
Second: UCCUGGAUGUGCUUGCUUAGUAUUAAGUUA
The “pre-steady-state target cleavage rate” value of the first is lower: 0.0232 ± 0.0085 for the first, 0.0615 ± 0.017 for the second.

Going from UCCUGGAUGUCCUUGCAUAGUAUUAGUUA to UCCUGGAUGUCGAUGCAUAGUAUUUAUGUUA, the “pre-steady-state target cleavage rate” value rises from 0.0068 ± 0.004 to 0.106 ± 0.022.

Compared with UCCUGGUACAGCUUGCUUAGUAUUUACUUA, UCCUGGUACACCUUGCAUAGUAUUUUCAAA is lower in “pre-steady-state target cleavage rate” value: 0.191 ± 0.038 for the first, 0.0291 ± 0.016 for the second.
